This is an account of results in PubChem BioAssay (NCATS).

Records with an inconclusive call do not appear. The source made the active and inactive calls. The call rests on the fitted dose curve; in most records, active means well fitted cell-killing curve with a large enough effect; inconclusive means small, poorly fitted or top-dose-only effect, or effect the other way; inactive means no such curve, though single readings can be large or run the other way.

The nature of assay [1]: Quantitative High-Throughput drug screen in 47 multiple myeloma cell lines against the NCATS MIPE library collection: FR4_PLB cell viability assay (AID 1918924; further: nearly all actives have a fitted effect of over 35% in size; further: potency means the concentration at half of the fitted maximal effect). In short, it runs like this:
(§1)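 Luminescent ATP measurement with CellTiter-Glo gives viability, scaled between DMSO-only wells (100%) and media-only wells (0%). Cells, 500 per well, faced library compounds for 48 hours at 37C.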

Assay [2] can be described thus: Quantitative High-Throughput drug screen in 47 multiple myeloma cell lines against the NCATS MIPE library collection: Delta47_JCRB cell viability assay (AID 1918925; further: nearly all actives have a fitted effect of over 45% in size; further: potency means the concentration at half of the fitted maximal effect). In short, it runs like this:
(§2)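 Myeloma cell lines, 500 cells per well, exposed to MIPE 4.0 library compounds for 48 h at 37C, 5% CO2. Viability from ATP by CellTiter-Glo luminescence; normalised to DMSO (100%) and media-only (0%) wells.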

The nature of assay [3]: Quantitative High-Throughput drug screen in 47 multiple myeloma cell lines against the NCATS MIPE library collection: EJM_DSMZ cell viability assay (AID 1918926; further: nearly all actives have a fitted effect of over 30% in size; further: potency means the concentration at half of the fitted maximal effect). An outline of the steps: as §2
The nature of assay [4]: Quantitative High-Throughput drug screen in 47 multiple myeloma cell lines against the NCATS MIPE library collection: ARD_JJKsccE7 cell viability assay (AID 1918929; further: potency means the concentration at half of the fitted maximal effect). In short, it runs like this: as §2
A short description of assay [5]: Quantitative High-Throughput drug screen in 47 multiple myeloma cell lines against the NCATS MIPE library collection: Karpas620_DSMZ cell viability assay (AID 1918959). Further: nearly all actives have a fitted effect of over 30% in size. Further: potency means the concentration at half of the fitted maximal effect. In short, it runs like this:
as §1

The nature of assay [6]: Quantitative High-Throughput drug screen in 47 multiple myeloma cell lines against the NCATS MIPE library collection: Karpas417_ECACC cell viability assay (AID 1918961). Further: potency means the concentration at half of the fitted maximal effect. The settings on record: Karpas417 myeloma viability, CellTiter-Glo ATP luminescence, 48 h; viability (% of DMSO): at 45.8 µM (top of the series). In short, it runs like this: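 Steps: seed 500 cells per well; pin-transfer MIPE 4.0 library; incubate 48 h at 37C, 5% CO2, humidified; add CellTiter-Glo, 5 min room temperature; read luminescence.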

Assay [7] can be described thus: Quantitative High-Throughput drug screen in 47 multiple myeloma cell lines against the NCATS MIPE library collection: ARP1_JJKsccF8 cell viability assay (AID 1918928; further: nearly all actives have a fitted effect of over 40% in size; further: potency means the concentration at half of the fitted maximal effect). An outline of the steps: (§3)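 Myeloma cells, 500 per well, were exposed to MIPE 4.0 drugs by pin transfer for 48 h at 37 °C, 5% CO2. Viability was read as ATP luminescence with CellTiter-Glo, normalised to DMSO-only (100%) and medium-only (0%) wells.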

A short description of assay [8]: Quantitative High-Throughput drug screen in 47 multiple myeloma cell lines against the NCATS MIPE library collection: KMM1_JCRB cell viability assay (AID 1918960). Further: nearly all actives have a fitted effect of over 30% in size. Further: potency means the concentration at half of the fitted maximal effect. In short, it runs like this: as §3
Assay [9] can be described thus: Quantitative High-Throughput drug screen in 47 multiple myeloma cell lines against the NCATS MIPE library collection: AMO1_DSMZ cell viability assay (AID 1918927; further: nearly all actives have a fitted effect of over 30% in size). An outline of the steps:
as §2

As for `CCn1cc(C(=O)O)c(=O)c2cc(F)c(N3CCN(C)CC3)cc21`, the Potency result in [1], in assay [2], in assay [3], in assay [5] and in assay [6] was “inactive” each time. Moreover, in assay [4], the Potency was 0.0132 µM (active).
For `OCc1ccc(-c2nn(Cc3ccccc3)c3ccccc23)o1`, the Potency entry in assay [1], in [3], in assay [7] and in [8] was “inactive” throughout. The Potency in assay [2] was 20.9 µM (active).
On to `COc1cc(NS(=O)(=O)c2ccc(N)cc2)nc(OC)n1`, for which the Potency entry in [1], in assay [2], in assay [3], in assay [4], in [5] and in assay [8] was “inactive” throughout.
Consider `CCN(C)C(=O)Oc1cccc([C@H](C)N(C)C)c1`, for which the Potency entry in assay [1], in assay [2], in assay [3] and in assay [7] was “inactive” throughout. Besides, in assay [5], the Potency is 0.0332 µM (active).
`CC(N)C12CC3CC(CC(C3)C1)C2` (stereo unspecified): the Potency entry in assay [1], in assay [2], in assay [3], in assay [4], in assay [5] and in assay [8] was “inactive” each time.
On to `O=S(=O)(O)CCS`, for which the Potency entry in [1], in assay [2], in assay [3], in [7], in assay [5] and in [8] was “inactive” throughout.
Consider `CNCC[C@H](Oc1cccc2ccccc12)c1cccs1`, for which the Potency in assay [1] was 3.72 µM (active); in assay [2], 2.35 µM (active); in assay [3], 0.935 µM (active); in assay [4], 23.5 µM (active); in assay [5], 23.5 µM (active); in assay [8], 26.4 µM (active).
With `N=C(N)c1ccc(OCCCCCOc2ccc(C(=N)N)cc2)cc1`, the Potency in [1] was 18.7 µM (active); in assay [2] it was 5.26 µM (active); in assay [3], 14.8 µM (active); in [7], 16.6 µM (active); in [8], 5.26 µM (active). Also, the Potency entry in [4] was “inactive”.
Turning to `O=C(O)c1cccnc1`, the Potency result in assay [1], in [2], in assay [3], in assay [4], in assay [5] and in [8] was “inactive” in each case. Also, the Potency entry in assay [6] was “inactive”.
As to `C[C@@H](NCCCc1cccc(C(F)(F)F)c1)c1cccc2ccccc12`, the Potency result in assay [1], in assay [2], in assay [3], in [7] and in assay [8] was “inactive” each time.
Consider `Cn1c(=O)c2c(ncn2CC(O)CO)n(C)c1=O` (stereo unspecified), for which the Potency result in assay [1], in assay [2], in [3], in [5] and in assay [8] was “inactive” throughout.
Take `Cc1noc(NS(=O)(=O)c2ccc(N)cc2)c1C`: the Potency result in assay [1], in assay [2], in assay [3], in [7], in assay [4] and in assay [5] was “inactive” throughout. Moreover, the Potency entry in [8] and in assay [6] was “inactive” in each case.
Take `CC[C@H](NC(C)C)[C@H](O)c1ccc(O)c2[nH]c(=O)ccc12`: the Potency result in [1], in assay [2], in [3], in assay [4] and in assay [5] was “inactive” throughout.
Turning to `Nc1nc(N)nc(-c2cc(Cl)ccc2Cl)n1`, the Potency entry in assay [1], in assay [2], in assay [3], in [7], in [8] and in assay [6] was “inactive” throughout.
Turning to `CC(=O)Oc1ccccc1C(=O)Nc1ncc([N+](=O)[O-])s1`, the Potency in assay [1] was 19.1 µM (active); in assay [2], 30.3 µM (active); in [3], 13.6 µM (active); in assay [7], 34 µM (active); in assay [4], 21.5 µM (active); in assay [5] it was 12.1 µM (active). For the same compound, the Potency in assay [8] was 8.55 µM (active); in [6], 13.6 µM (active).
Take `COc1cc2nc(N3CCCN(C)CC3)nc(NC3CCN(Cc4ccccc4)CC3)c2cc1OC`: the Potency in assay [1] is 5.26 µM (active); in [2], 2.09 µM (active); in assay [3] it was 9.35 µM (active); in [7] it was 8.33 µM (active); in assay [4], 8.33 µM (active); in assay [5], 3.72 µM (active). The Potency is 7.43 µM (active) in [8] and 2.35 µM (active) in assay [6].
Take `CCN1CCCC1CNC(=O)c1cc(S(N)(=O)=O)ccc1OC` (stereo unspecified): the Potency result in [1], in assay [2], in [3], in assay [4], in assay [5] and in [8] was “inactive” each time. Besides, the Potency result in assay [6] is “inactive”.
`CO[C@@]12[C@H](COC(N)=O)C3=C(C(=O)C(C)=C(N)C3=O)N1C[C@@H]1N[C@@H]12`: the Potency in assay [1] was 26.4 µM (active); in assay [2] it was 23.5 µM (active); in [7] it was 26.4 µM (active). Moreover, the Potency entry in assay [9], in [4], in assay [5] and in assay [8] was “inactive” throughout.
For the compound `Cc1ccnc2c1NC(=O)c1cccnc1N2C1CC1`, the Potency result in assay [1], in [3], in assay [7] and in assay [5] was “inactive” each time. For the same compound, the Potency in assay [2] is 20.9 µM (active).
Consider `NCCCC(O)(P(=O)(O)O)P(=O)(O)O`, for which the Potency entry in assay [1], in assay [2], in assay [3], in assay [4], in [5] and in assay [8] was “inactive” in each case. Also, the Potency result in assay [6] was “inactive”.
Consider `O=C(O)c1cc(=O)[nH]c(=O)[nH]1`, for which the Potency entry in assay [1], in assay [2], in assay [3], in assay [4], in [5] and in assay [8] was “inactive” throughout. For the same compound, the Potency entry in assay [6] was “inactive”.
As to `CN(C)c1ccc(C(=C2C=CC(=[N+](C)C)C=C2)c2ccc(N(C)C)cc2)cc1`, the Potency is 0.132 µM (active) in assay [1]; 0.0105 µM (active) in assay [2]; 0.148 µM (active) in assay [3]; 0.166 µM (active) in assay [7]; 0.526 µM (active) in assay [4].
On to `CC1=CC(=O)c2ccccc2C1=O`, for which the Potency is 26.4 µM (active) in [1], 16.6 µM (active) in assay [2], 20.9 µM (active) in assay [3] and 14.8 µM (active) in assay [5]. The Potency entry in [4] and in assay [8] was “inactive” each time.
As to `CC(C)(C)C(=O)OCOP(=O)(COCCn1cnc2c(N)ncnc21)OCOC(=O)C(C)(C)C`, the Potency in assay [1] was 6.62 µM (active); in [2] it was 0.0833 µM (active); in assay [3], 0.935 µM (active); in assay [7], 0.833 µM (active); in assay [4], 5.9 µM (active); in [5], 16.6 µM (active). Besides, the Potency in assay [8] is 11.8 µM (active).
As for `Nc1ccc(S(=O)(=O)Nc2ccccn2)cc1`, the Potency result in [1], in assay [3], in [4], in assay [5], in assay [8] and in assay [6] was “inactive” in each case.
In the case of `COC(=O)Nc1nc2ccc(S(=O)c3ccccc3)cc2[nH]1` (stereo unspecified), the Potency was 7.43 µM (active) in [1] and 6.62 µM (active) in assay [2]. The Potency entry in assay [5] and in assay [8] was “inactive” throughout.
As to `Nc1nc(=S)c2[nH]cnc2[nH]1`, the Potency in assay [1] was 1.66 µM (active); in [2], 2.96 µM (active); in assay [7] it was 1.32 µM (active). Further, the Potency result in assay [4], in assay [5], in assay [8] and in [6] was “inactive” each time.
